Data reported in PubChem BioAssay AID1851 (National Center for Advancing Translational Sciences (NCATS), 2009).
Several values for one entry are separate records, joined by “and”; a condition that tells them apart may be missing. Equal entries are not always repeated. Screen size: about 16,000 compounds; about 4,000 (25%) were called active. About 26% were inconclusive and are not listed. Calls come from the whole dose curve; as a rule, active = well fitted curve in the direction sought with a large enough effect; inconclusive = small, poorly fitted or top-dose-only effect, or effect the other way; inactive = no such curve, though single readings can be large or run the other way. Only a sample is shown. More than one record can exist for a structure, and the calls need not agree.

target: Cytochrome P450 2C9 (Homo sapiens) (UniProt P11712); assay: Cytochrome panel assay with activity outcomes; settings: recombinant CYP, pro-luciferin dealkylation, luminescence, p450-cyp2c9; series mostly up to 57.1 µM; activity, negative = inhibition: at the top concentration
% is set by controls: 0 for no effect and ±100 for the full control effect.

Sequence of Cytochrome P450 2C9 (Homo sapiens) (P11712 whole entry, looked up): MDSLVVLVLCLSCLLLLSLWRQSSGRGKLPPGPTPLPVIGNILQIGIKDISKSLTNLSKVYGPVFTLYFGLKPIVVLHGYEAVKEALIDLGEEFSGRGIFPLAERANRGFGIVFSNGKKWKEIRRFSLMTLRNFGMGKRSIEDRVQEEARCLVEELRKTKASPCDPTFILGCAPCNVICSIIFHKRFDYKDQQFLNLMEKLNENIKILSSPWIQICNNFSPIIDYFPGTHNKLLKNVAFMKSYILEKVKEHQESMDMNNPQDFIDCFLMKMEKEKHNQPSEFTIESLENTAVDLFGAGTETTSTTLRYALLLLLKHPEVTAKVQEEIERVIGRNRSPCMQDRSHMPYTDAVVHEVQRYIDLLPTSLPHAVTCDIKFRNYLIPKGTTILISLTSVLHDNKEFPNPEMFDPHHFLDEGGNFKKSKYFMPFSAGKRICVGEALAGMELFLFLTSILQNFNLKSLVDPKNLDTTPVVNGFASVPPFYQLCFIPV

Row | SMILES | activity, negative = inhibition | AC50
1 | O=P(O)(O)C(Cl)(Cl)P(=O)(O)O | -14.4% (inactive) | 
2 | c1ccc(CCN2CCOCC2)nc1 | -0.553% [at 11.4 µM] (inactive) | 
3 | c1ccc2sc(C3(N4CCCCC4)CCCCC3)cc2c1 | inactive | 
4 | COC1=C(C)C(=O)c2c(c(COC(N)=O)c3n2C[C@@H]2[C@@H]3N2C)C1=O (some centres undefined) | -23.6% [at 11.4 µM] (inactive) | 
5 | COC(=O)Nc1nc2ccc(C(=O)c3cccs3)cc2[nH]1 | 29.3% (inactive) | 
6 | C=C(C)c1ccccc1 (tested in a mixture with another compound) | -0.349% [at 11.4 µM] (inactive) | 
7 | N=C1c2ccccc2CN1NC(=O)c1ccc(Cl)cc1 | -1.51% (inactive) | 
8 | NC(N)=NC(=O)c1nc(Cl)c(N)nc1N | 12.1% (inactive) | 
9 | O=c1[nH]cnc2[nH]cc(CN3CCCCC3)c12 | -6.24% [at 11.4 µM] (inactive) | 
10 | CCN1CCN(Cc2cc(OC)c(OC)cc2[N+](=O)[O-])CC1 | 22.2% (inactive) | 
11 | CN1CC[C@@]2(CCCN(C(=O)c3csnn3)C2)C1 | -15.5% (inactive) | 
12 | COc1cc2c(cc1OC)[C@@]13CCN4C=C5CCO[C@H]6CC(=O)N2[C@@H]1[C@@H]6[C@H]5C[C@H]43 | -3.46% [at 11.4 µM] (inactive) | 
13 | CC[C@H](C(=O)[C@H](C)[C@H](O)[C@H](C)CCc1ccc(C)c(O)c1C(=O)O)[C@H]1O[C@](CC)([C@@H]2CC[C@@](O)(CC)[C@H](C)O2)C[C@H]1C | -8.1% [at 25.6 µM] (inactive) | 
14 | O=C1CCCN1CC#CCN1CCCC1 |  | 2000 nM (active)
15 | C[C@@]12CC[C@H](O)C[C@@H]1CC[C@H]1[C@H]2CC[C@@]2(C)[C@@H](C3=CC(=O)OC3)CC[C@]12O | 6.88% [at 25.6 µM] (inactive) | 
16 | CNCCCc1ccccc1 | -34.8% (inactive) | 
17 | C[C@H](N[C@@H](C)CCc1ccccc1)[C@H](O)c1ccc(O)cc1 | -17.1% (inactive) | 
18 | CC(C)c1ccc(C(c2c(O)c3ccccc3oc2=O)c2c(O)c3ccccc3oc2=O)cc1 |  | 3160 nM (active)
19 | CCCCn1c(O)c(C=NCCN2CCCCC2)c(=O)[nH]c1=O | -10.3% (inactive) | 
20 | CCCCN1C(=O)C(C2c3ccccc3C(=O)N2Cc2ccccc2)C(=O)NC1=S (centres undefined) |  | 2000 nM (active)
21 | C[C@@H](O)CN(CCN(C[C@@H](C)O)C[C@@H](C)O)C[C@@H](C)O.O=[N+]([O-])O.[Cu] |  | 794 nM (active)
22 | O=C1C=C2C=C[C@H]3C[C@@]2(O1)[C@H]1CCCCN31 | -3.6% [at 25.6 µM] (inactive) | 

Row | SMILES | activity, negative = inhibition | AC50
23 | CCN1CCN(c2ccc(NC(=O)C(C)C)cc2Cl)CC1 | -14.2% (inactive) | 
24 | COC1=CC(=O)O[C@@H](/C=C\c2ccccc2)C1 | -17.6% [at 25.6 µM] (inactive) | 
25 | N#Cc1ccc(CN2CCC3(CC2)CCN(C(=O)Oc2ccccc2)CC3)cc1 | 12.8% (inactive) | 
26 | O=C(C[C@H](c1ccccc1)c1c(O)c2ccccc2oc1=O)c1ccccc1 |  | 631 nM (active)
27 | O=C(O)c1nn(Cc2ccc(Cl)cc2Cl)c2ccccc12 | -12.3% (inactive) | 
28 | CN1C(=O)C(C2c3ccccc3C(=O)N2Cc2ccc([N+](=O)[O-])cc2)C(=O)N(C)C1=O (centres undefined) |  | 25100 nM (active)
29 | S=P(C1CCCCC1)(C1CCCCC1)[C@H](c1cccnc1)N1CCCC1 | -6.57% [at 11.4 µM] (inactive) | 
30 | CCCc1cc2c(n1CCO)C(C)C1CN(C(=O)c3ccccc3)C(C)(C(=O)OC)C21 (centres undefined) |  | 12600 nM (active)
31 | CCc1ccccc1NC(=S)NC1CC2CCC(C1)N2Cc1ccco1 (centres undefined) | 19.7% (inactive) | 
32 | COCCn1c(SCc2nc3sc(C(=O)OC)c(C)c3c(=O)[nH]2)nc2ccccc21 |  | 891 nM (active)
33 | C[C@@]12CC[C@H]3[C@@H](CC=C4C[C@H](OS(=O)(=O)O)CC[C@]43C)[C@H]1CCC2=O | -9.77% (inactive) | 
34 | O=C(O)/C=C(\CC(=O)O)C(=O)O | -16.9% [at 11.4 µM] (inactive) | 
35 | c1cc(C2N3CCCN2CC3)ccn1 (centres undefined) | 9.12% [at 11.4 µM] (inactive) | 
36 | CN(C)C=C1C(=O)N(C2CCCCC2)C(=O)N(C2CCCCC2)C1=O |  | 2240 nM (active)
37 | S=C=Nc1cccc(C2(N3CCCCC3)CCCCC2)c1 | -2.74% (inactive) | 
38 | Cc1cc(OCc2ccc([N+](=O)[O-])cc2)c2c3c(c(=O)oc2c1)CCCC3 |  | 141 nM (active)
39 | O=C(Oc1ccc(S(=O)(=O)F)cc1F)c1ccccc1Cl | -12.2% [at 11.4 µM] (inactive) | 
40 | C=CCO[C@@H](Cn1ccnc1)c1ccc(Cl)cc1Cl |  | 100 nM (active)
41 | Cc1c([C@@H](C)[C@H]2NC[C@H](C)C[C@@H]2O)ccc2c1C[C@@H]1[C@H]2CC=C2C[C@@H](O)CC[C@@]21C | 2.85% [at 11.4 µM] (inactive) | 
42 | COc1ccc(NC(=O)NC2CC3CCCC(C2)N3Cc2ccccc2)cc1 (centres undefined) | -30.1% (inactive) | 
43 | O=[N+]([O-])c1cc(-c2ccc([As](=O)(O)O)cc2)ccc1[As](=O)(O)O | 16.8% [at 11.4 µM] (inactive) | 
44 | O=C(Nc1cccc(F)c1)N1CC2(CCN(C(=O)Oc3ccccc3)CC2)C1 | -10.4% (inactive) | 

Row | SMILES | activity, negative = inhibition | AC50
45 | Cc1o[nH]c(=O)c1C[C@H](N)C(=O)O |  | inactive and 10 µM (active)
46 | O=C1C2CCN(CC2)C1(CO)CO | -2.93% [at 11.4 µM] (inactive) | 63.1 nM (active)
47 | NS(=O)(=O)C[C-]1C=C[CH]([Sb-]([Cl])([Cl])([Cl])([Cl])[Cl])C=C1.c1ccncc1 (centres undefined) | 2.33% [at 11.4 µM] (inactive) | 
48 | CC(C)Oc1cc(-n2c(=S)[nH]c3ccccc3c2=O)c(Cl)cc1Cl |  | 2240 nM (active)
49 | COC(=O)[C@@H]1[C@@H](O)[C@@]2(O)c3c(OC)cc(OC)cc3O[C@@]2(c2ccc(OC)cc2)[C@H]1c1ccccc1 | -21.1% [at 11.4 µM] (inactive) | 
50 | NCC[C@H](O)C(=O)N[C@H]1C[C@@H](N)[C@@H](O[C@H]2O[C@@H](CN)[C@@H](O)[C@@H](O)[C@@H]2N)[C@@H](O[C@H]2O[C@@H](CO)[C@@H](O)[C@@H]2O)[C@@H]1O | -2.49% [at 25.6 µM] (inactive) | 
51 | N[C@H](Cc1ccc2oc3cc(=O)c4ccccc4c-3nc2c1)C(=O)O | -13.7% [at 11.4 µM] (inactive) | 
52 | C=CCN1C(=O)c2ccccc2Sc2ccc(C(=O)N3CCC4(CC3)OCCO4)cc21 |  | 1260 nM (active)
53 | COc1ccc(OC)c([C@H](O)[C@H](C)N)c1 | inactive | 
54 | Cn1cccc1CNCCc1ccccc1 | -5.62% (inactive) | 
55 | O=c1cc(-c2ccc(O)cc2)oc2cc(O)cc(O)c12 | -49.1% [at 25.6 µM] (inactive) | 
56 | CN1CC[C@@]2(CCCN(C(=O)Oc3ccccc3)C2)C1 | -0.577% (inactive) | 
57 | CC(C)CN1CC2(CCN(C(=O)c3ccncc3)CC2)C1 | -1.27% (inactive) | 
58 | CCCCN(CCCC)CCC(O)c1cc2c(Cl)cc(Cl)cc2c2cc(C(F)(F)F)ccc12 (centres undefined) | 4.34% [at 25.6 µM] (inactive) | 
59 | C[C@@H](Cc1ccccc1)NCCC(c1ccccc1)c1ccccc1 | -14.2% [at 25.6 µM] (inactive) | 
60 | O=C(CCCN1CCC(n2c(=O)[nH]c3ccccc32)CC1)c1ccc(F)cc1 | 4.59% [at 25.6 µM] (inactive) | 
61 | NC1=Nc2ccccc2Oc2ccccc21 | -32.7% (inactive) | 
62 | c1ccc(N2CC3(CCNCC3)C2)cc1 | inactive | 
63 | CCCCCC[C@H]1C(=O)O[C@H](C)[C@H](NC(=O)c2cccc(NC=O)c2O)C(=O)O[C@@H](C)[C@H]1OC(=O)CC(C)C | -45.8% [at 25.6 µM] (inactive) | 
64 | CC1=C2C(=O)[C@@H]3[C@@H](CC=C4C[C@@H](O)CC[C@@]43C)[C@H]2CC[C@@]12O[C@H]1C[C@H](C)CN[C@H]1[C@@H]2C | -3.17% [at 11.4 µM] (inactive) | 
65 | O=C(O)c1cc(N=Nc2ccc([As](=O)(O)O)cc2)ccc1O | 11.3% [at 11.4 µM] (inactive) | 
66 | CCCc1cc2c(n1Cc1cccc(Cl)c1)C(C)C1CN(C(=O)c3ccccc3)C(C)(C(=O)OC)C21 (centres undefined) |  | 5010 nM (active)

Row | SMILES | activity, negative = inhibition | AC50
67 | CN(C)Cc1c[nH]c2ccccc12 | 8.53% [at 25.6 µM] (inactive) | 
68 | CCCN1CC[C@@H]2c3cc(O)ccc3CC[C@H]21 | 0.289% (inactive) | 
69 | CC1(C)[C@@H]2CC[C@]1(C)CN(CCC[N+](C)(C)C)C2 | 1.62% [at 11.4 µM] (inactive) | 
70 | CCC1C(=O)OCC1Cc1cncn1C (centres undefined) |  | 15800 nM (active)
71 | CN1[C@@H]2CC[C@H]1CC(NC(=O)c1nn(C)c3ccccc13)C2 (some centres undefined) | -3.75% (inactive) | 
72 | Nc1ccccc1O.O.O=C(O)[C@H]1[O][Sb][O][C@H]1C(=O)O | 14.2% [at 11.4 µM] (inactive) | 
73 | CC[C@@H]1[C@@H]2C[C@H]3[C@H]4N(C)c5ccccc5[C@@]45C[C@@H]([C@@H]2[C@@H]5O)N3[C@H]1O | inactive | 
74 | Cc1cc(OCC(=O)OC(C)C)c2c3c(c(=O)oc2c1)CCCC3 |  | 2000 nM (active)
75 | COc1cc2c(cc1O)[C@H]1Cc3ccc(OC)c(O)c3CN1CC2 | -28.6% [at 25.6 µM] (inactive) | 
76 | CC[N@+]1(C)CCC[C@@H](OC(=O)C(O)(c2ccccc2)c2ccccc2)C1 | -7.68% [at 25.6 µM] (inactive) | 
77 | CN1[C@H]2CC(=O)C[C@@H]1[C@@H](O)C2 | -10.5% [at 25.6 µM] (inactive) | 
78 | C=CCN1C[C@H](C)N([C@H](c2ccc(C(=O)N(CC)CC)cc2)c2cccc(OC)c2)C[C@H]1C | -11.6% (inactive) | 
79 | C=C(C)CN1CC[C@@]23c4c5ccc(O)c4O[C@H]2c2[nH]c4ccccc4c2C[C@]3(O)[C@@H]1C5 | -16.9% (inactive) | 
80 | N[C@@H](CP(=O)(O)O)C(=O)O | 6.98% [at 11.4 µM] (inactive) | 
81 | Nc1ccc(S(=O)(=O)c2ccc(NCN3C(=O)NC(=O)C(=O)C3=O)cc2)cc1 | 7.48% [at 11.4 µM] (inactive) | 
82 | CC1=CC(=O)C2=C(C)C[C@@H](O)[C@@H]3[C@@H](OC(=O)[C@H]3C)[C@H]12 | -8.01% [at 25.6 µM] (inactive) | 
83 | COc1cc2c3cc1Oc1c(O)c(OC)cc4c1[C@@H](Cc1ccc(cc1)Oc1cc(ccc1O)C[C@H]3N(C)CC2)N(C)CC4 | 2.87% [at 11.4 µM] (inactive) | 
84 | COc1cc2c(cc1OC)[C@]13CC[N@+]4(C)CC5=CCO[C@H]6CC(=O)N2[C@@H]1[C@@H]6[C@@H]5C[C@]34O | -6.22% [at 11.4 µM] (inactive) | 
85 | COC(=O)N1CCC2(CCCN(C)C2)CC1 | 5.87% (inactive) | 
86 | CCc1ccccc1NC(=O)NC1CC2CCC(C1)N2Cc1cccs1 (centres undefined) | 12.3% (inactive) | 
87 | O=C(Cn1ncc2ccsc2c1=O)N1CCC2(CC1)OCCO2 | inactive | 
88 | COc1ccc(C2SCC(=O)Nc3c2c(C)nn3-c2ccccc2)cc1OC (centres undefined) |  | 10000 nM (active)
